The record followed here is PubChem BioAssay AID1240 (Sanford-Burnham Center for Chemical Genomics, 2008).

About 800 (1.6%) of roughly 50,000 compounds showed an effect of 50% or more. For the sample, strong results were picked, then their nearest neighbours and some compounds at random.

For the assay, the target named is Bcl-2-like protein 10 (Homo sapiens) (UniProt Q9HD36). As to the kind of experiment: Phenotype converters, Bcl-B/TR3 peptide binding displacement, primary biochemical FP (AID 1240).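 Further: 0% = Bcl-B with tracer peptide and DMSO and 100% = tracer peptide lacking Bcl-B.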 Conditions: GST-Bcl-B / FITC-TR3 peptide fluorescence polarization; stronger effect = higher value; compound at 3.75 mg/L.
Chain of Bcl-2-like protein 10 (Homo sapiens) (Q9HD36 whole entry, looked up): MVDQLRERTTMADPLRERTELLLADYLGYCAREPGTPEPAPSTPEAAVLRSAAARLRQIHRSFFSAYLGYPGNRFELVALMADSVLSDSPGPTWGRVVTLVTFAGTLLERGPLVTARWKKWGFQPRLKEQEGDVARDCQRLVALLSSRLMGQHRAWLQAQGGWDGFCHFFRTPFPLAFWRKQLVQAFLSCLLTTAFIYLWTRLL
Regarding `COc1ccc(-c2nc(=S)c3c(n2Cc2ccccc2)CCCC3)cc1`, the displacement was 10.1%.
`Cc1cc(/C=C2\SC(=O)NC2=O)c(C)n1C1CCCCC1`: the displacement is 8.2%.
Under `Cc1ccc(OCC(=O)NC(C)c2ccccc2)cc1C` (stereo unspecified) stands 89.2%; under `COc1ccc(C/C(N)=N/OC(=O)c2ccccc2Cl)cc1`, -0.1%.
To `COc1cccc(/C=N/NC(=O)c2cc(C)[nH]n2)c1OC` belongs -9%.
To `COc1cccc(OCCOc2c(Cl)cc(/C=c3\sc4nc5ccccc5n4c3=O)cc2OC)c1` belongs 92.6%; to `CCOc1ccc(C(=O)NCc2cccs2)cc1OCC`, -0.9%.
With `CCOC(=O)c1conc1-c1ccc(SC)cc1`, the displacement turned out to be 6.5%.
Under `Cc1cc(NCCCCO)n2c(nc3ccccc32)c1C#N` stands 25.9%; under `CC(=NCCN1CCNCC1)C1=C(O)CC(C)(C)CC1=O`, -4.3%.
Under `CCOC(=O)C1=C(C)N=c2s/c(=C\c3ccc(O)c(OC)c3)c(=O)n2C1c1ccc(N(C)C)cc1` (stereo unspecified) stands -13.9%; under `Cc1ccc(-n2ccc(N)c(C#N)c2=O)cc1`, 3.3%.
Under `N#C/C(=C\c1cn(CC(=O)Nc2ccccc2)c2ccccc12)C(=O)Nc1ccccc1` stands -36.7%; under `CCN1C(=O)/C(=C\c2ccc(C)cc2)C(C(=O)OC)=C1C`, 86.2%.
`COc1ccc(C2C(C(=O)OC(C)C)=C(C)N=c3s/c(=C/c4c[nH]c5ccccc45)c(=O)n32)cc1` (stereo unspecified): the displacement was 99.1%.
Turning to `COC(=O)c1c(N)sc(C)c1-c1ccc(C)cc1C`, the displacement came out at -10.6%.
In the case of `CC(=O)N1C(=S)NC(=O)/C1=C\c1cccnc1`, the displacement was determined as 93.4%.
Under `CC(C)OP(=O)(OC(C)C)C(Nc1ccc(Br)cc1)c1ccc(O)cc1` (stereo unspecified) stands -13.8%; under `O=C(/C=C/c1ccc(F)cc1)c1nc2ccccc2s1`, -6%.
To `CCOc1ccc(/C=C(/C#N)c2nc(-c3ccc(Br)cc3)cs2)c(OCC)c1` belongs 38.9%.
Under `CN1CCc2c(sc3c2C(=O)NC(c2ccc(Cl)s2)N3)C1` (stereo unspecified) stands 4%; under `COc1cc(C(=O)Nc2cccc(-c3cc4ccccc4oc3=O)c2)cc(OC)c1OC`, 3.9%.
As for `COc1ccccc1N1C(=O)c2ccc3c4c(ccc(c24)C1=O)CC3`, the displacement is 13.4%.
Consider `O=C1NN(c2ccc(Cl)cc2)C(=O)/C1=C\c1ccc(-c2ccc(Cl)c(C(=O)O)c2)o1`, for which the displacement was determined as 22.1%.
Turning to `Cc1ccc(-c2nc3ccccc3o2)cc1NC(=O)COc1ccccc1[N+](=O)[O-]`, the displacement worked out at -7.1%.
For the compound `O=C1S/C(=C/c2ccc(Cl)c(Cl)c2)C(=O)N1c1ccccc1`, the displacement is 17.9%.
Take `CC1(C)CC(=O)C(Sc2ccc([N+](=O)[O-])cc2)=C(O)C1`: the displacement is 17%.
To `COc1ccc(C(=O)N2CCN(c3cccc(C)c3C)CC2)cc1OC` belongs 2.4%; to `COC(=O)C1=C(C)N(C)C(=O)/C1=C\c1ccc(C(=O)OC)cc1`, 16.4%; to `O=C(Oc1ccc(Br)cc1C(=S)N1CCOCC1)c1ccc([N+](=O)[O-])cc1`, 7.3%.
With `O=C1c2ccccc2C(=O)C1C1=CC(c2ccccc2)C(c2ccccc2)N=N1` (stereo unspecified), the displacement is -10%.
To `O=C(Cc1ccc(Br)cc1)Nc1cc([N+](=O)[O-])ccc1Cl` belongs 4.4%.
Turning to `O=C1NC(=O)N(c2ccccc2)C(=O)/C1=C\c1ccc(-c2ccc([N+](=O)[O-])cc2Br)o1`, the displacement was -14.8%.
For the compound `CCCCN(CCCC)S(=O)(=O)c1ccc(C)cc1`, the displacement was found to be -6.8%.
For `O=C(COc1ccc(Cl)cc1)N/N=C/c1ccc(I)o1`, the displacement was -6%.
Under `Cc1cc(/C=C2\C(=O)NC(=O)N(C)C2=O)c(C)n1-c1ccc(N(C)C)cc1` stands 124%; under `CC(=O)N(C1=C(N2CCCCC2)C(=O)c2ccccc2C1=O)c1ccc(C)cc1`, 11.1%; under `C=C(C)CSc1nnc2n(-c3ccc(OC)cc3)c(=O)c3c4c(sc3n12)CCCC4`, 3%.
Take `CN1C(=O)/C(=C/c2ccc3c(c2)OCO3)SC1=S`: the displacement was determined as 80.3%.
As for `N#Cc1c(-c2ccc(Br)cc2)cc(-c2ccc3c(c2)OCO3)c(C#N)c1N`, the displacement was 4.5%.
Under `O=C(N/N=C/c1cccnc1)/C(=C\c1cccs1)NC(=O)c1ccccc1` stands -9.3%.
As for `COc1ccccc1CNC(=O)C/C(C)=N/NC(=O)C(=O)NC(C)C`, the displacement worked out at -14.6%.
To `O=C1OC(c2ccc(F)cc2)=N/C1=C\c1cccc(Br)c1` belongs 74.2%; to `Cc1ccc2nc(-c3ccc(OC(=O)c4ccccc4F)cc3)sc2c1`, 76.4%.
In the case of `COc1ccc2c(c1)C1C=CCC1C(C(=O)O)N2` (stereo unspecified), the displacement was 150%.
`COc1cc(/C=C(\C#N)c2nc(-c3ccc(-c4ccccc4)cc3)cs2)ccc1O`: the displacement came out at 112%.
To `CC(=O)c1cccc(NC(=O)/C(=C\c2cccnc2)NC(=O)c2ccccc2)c1` belongs -5.3%; to `CCc1ccc2oc(-c3ccc(C)c(NC(=O)c4cc(OC)cc(OC)c4)c3)nc2c1`, 13.4%; to `CCOc1cc(C=C2C(=O)NC(=O)NC2=O)ccc1OCc1c(C)no[n+]1[O-]`, 108%.
As for `CC(=O)NC1=NC(=O)/C(=C/c2cc(C)n(-c3ccc(C(=O)O)cc3)c2C)S1`, the displacement was -89.7%.
Under `CC1(C)NN(c2ccccc2)C(=S)N1c1ccccc1` stands 9.6%.
To `Cn1c(/C=C/c2cn(Cc3ccccc3)c3ccccc23)nc2ccccc2c1=O` belongs 17.3%; to `Cc1csc(Nc2ccccc2)[n+]1CCO`, 4.4%.
To `N#Cc1c(/N=C\c2ccc(N3CCCCC3)c([N+](=O)[O-])c2)sc2c1CCCC2` belongs -5.3%; to `CCN(CC)c1ccc(/C=N/NS(C)(=O)=O)cc1`, 7.3%.
In the case of `N#Cc1c(NCc2ccccc2)ccnc1SCc1ccccc1`, the displacement is -4.8%.
For `CCOC(=O)c1c(NC(=O)/C=C/c2cccs2)sc(C)c1C`, the displacement was found to be 2.9%.
As to `O=C(Nc1c(C(=O)N2CCOCC2)cnn1-c1ccccc1)c1cccs1`, the displacement is 12.5%.
For `COc1ccc(OC)c(CN2CCN(S(C)(=O)=O)CC2)c1`, the displacement was -14%.
For `COc1ccc(Br)cc1/C=C/C(=O)Nc1cccc(-c2nc3ncccc3o2)c1C`, the displacement came to 95.3%.
To `O=C1NC(=O)N(c2ccccc2)C(=O)/C1=C\c1ccc(-c2cccc([N+](=O)[O-])c2)o1` belongs 39.3%; to `CCOC(=O)C(=CNCCC(=O)O)C(=O)OCC`, 14.6%; to `COc1ccc(Br)cc1C(=O)Nc1cc2nn(-c3ccc(C)cc3)nc2cc1C`, -6.9%.
To `COc1cc(OC)c(/C=C2/SC(NC(C)=O)=NC2=O)cc1Br` belongs 138%.
`Cc1cc(-n2c(C)cc(C=O)c2C)ccc1I`: the displacement came out at -15.5%.
Consider `CC1=C(C(=O)Nc2ccc(Br)cc2)C(c2ccccc2Br)NC(=S)N1` (stereo unspecified), for which the displacement is -7%.
